GRIN3A LBD mod – binders of NR3A ligand-binding domain, primary screen, biophysical, differential scanning fluorimetry, uHTS. AID 1259313, 2017. 340,000 tested, 2.5% active. Tm shift relative to glycine control, % at 25 µM. Glutamate receptor ionotropic, NMDA 3A (GRIN3A) ligand-binding domain. NR3A LBD differential scanning fluorimetry, Tm shift; 0% = protein alone, 100% = glycine-bound protein;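 active means melting temperature shift of at least 10% of the positive control shift, at one fixed dose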
NALP1 yeast inh – NALP1 inflammasome inhibitors in reconstituted yeast, colorimetric, S. cerevisiae, triplicate retest. S. cerevisiae NALP1/ASC/caspase-1 growth, X-gal OD620, 72 h. 280,000 tested, 0.61% active. inhibition, % at 10 µM. AID 2071, 2009; in the data active means inhibition mostly above about 24%, no sharp cut-off; inactive means mostly below about 32%
dFosB activator – activators of delta FosB homodimer, primary screen, biochemical, fluorescence polarization, TAMRA-CDK5 oligo, single point; Protein FosB (Mus musculus), P13346; purified delta FosB; percent of positive-control signal above neutral wells; activation, % at 25 µM; 340,000 tested, 0.99% active; AID 493131, 2011;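 active means mean activation above about 17%, with every replicate also reaching it, limit read from the data, passing the limit was not always enough; inconclusive means only one of the two conditions met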
Target sequence (P13346 whole entry, looked up): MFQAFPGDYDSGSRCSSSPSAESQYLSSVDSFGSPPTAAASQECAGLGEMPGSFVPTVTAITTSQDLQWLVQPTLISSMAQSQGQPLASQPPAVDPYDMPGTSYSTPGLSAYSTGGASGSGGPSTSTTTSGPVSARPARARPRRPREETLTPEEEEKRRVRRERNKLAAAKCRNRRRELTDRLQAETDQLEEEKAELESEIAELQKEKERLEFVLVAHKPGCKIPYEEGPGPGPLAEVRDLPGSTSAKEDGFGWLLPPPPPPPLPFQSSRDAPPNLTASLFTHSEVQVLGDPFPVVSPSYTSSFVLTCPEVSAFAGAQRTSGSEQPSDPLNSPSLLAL
UBC13 polyUb – UBC13 polyubiquitin chain formation inhibitors, primary screen, biochemical, TR-FRET, uHTS; Ubiquitin-conjugating enzyme E2 N (Homo sapiens), P61088; inhibition, % at 20 µM; 330,000 tested, 0.47% active; AID 485273, 2010; in the data active means inhibition above about 45%, passing the limit was not always enough; inconclusive means no clear call, values can overlap the other calls
Target sequence (P61088 whole entry, looked up): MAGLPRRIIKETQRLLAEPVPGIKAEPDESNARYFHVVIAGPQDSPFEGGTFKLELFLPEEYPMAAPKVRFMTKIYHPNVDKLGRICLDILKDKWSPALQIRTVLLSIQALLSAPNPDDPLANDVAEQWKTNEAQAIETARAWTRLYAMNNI
CR mimetic SO – reduction of superoxide in aged yeast, primary screen, HTS. S. cerevisiae aged cells, superoxide DHE fluorescence; stronger effect = lower value. superoxide response (% of plate mean), % at 10 µM. 330,000 tested, 0.18% active;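 active means superoxide response under a set limit, about three screen SD below normal, cut at about 65% in these data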;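 further: yeast aged for seven days with compound at 30 °C before DHE staining; 100% = average MFI of all compound-treated wells on the plate with controls excluded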
CR mimetic CP – superoxide lowering in aged yeast cells, confirmation, cherry picked compounds | shares compounds with CR mimetic SO | S. cerevisiae aging, superoxide DHE fluorescence; stronger effect = lower value | superoxide response (% of plate), % at 10 µM | 850 tested, 1% active | AID 434994, 2010;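 active means superoxide signal below 65% of the plate average of sample wells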;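 further: cells aged with compound for 7 days at 30 degrees C before staining; 100% equals mean DHE fluorescence of all compound wells on the plate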
DHE counter – DHE quenching or ROS scavenging interference in aged yeast, artefact control for yeast caloric restriction mimetic project, S. cerevisiae BY4741, flow cytometry; shares compounds with CR mimetic SO; DHE fluorescence; stronger effect = lower value; fluorescence response, % at 10 µM; 850 tested, under 10 active;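 active means fluorescence response below 15%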;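 further: percent of the mean fluorescence averaged over all compound wells on the plate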
An asterisk follows results filed as active; u = inconclusive; x = no result shown. This is a sample that favours compounds with a hit; in the whole collection about 4.3% have one here.

SMILES | GRIN3A LBD mod | NALP1 yeast inh | dFosB activator | UBC13 polyUb | CR mimetic SO | CR mimetic CP | DHE counter
CCOC(=O)NC(=O)/C(C#N)=N\Nc1ccc(Cl)cc1 | -5 | -16 | 1 | -20 | 107 | 102 | 99
Cc1ccc(-c2nnc(Nc3ccc(OCC(N)=O)cc3)c3ccccc23)cc1S(N)(=O)=O | 4 | 22 | -12 | 11 | 104 | 104 | 97
COC(=O)[C@H](Cc1ccccc1)NC(=O)[C@@H](N)CC(=O)OCc1ccccc1 | -2 | x | -17 | 6 | 65* | 94 | 101
COc1ccc(S(=O)(=O)N2CCC3(CC2)CC(=O)c2ccccc2O3)cc1C | 3 | x | 5 | 7 | 65* | 100 | 96
CC(=O)Nc1ccc(NC(=O)CN2CCN(c3ccccn3)CC2)cc1 | 0 | 31 | 3 | -5 | 53* | 101 | 94
CC(C)(C)c1ccc(-c2n[nH]c(=S)n2/N=C/c2ccncc2)cc1 | -1 | 24 | -8 | -14 | 43* | 115 | 127
CCC(=Nc1ccccc1O)C1=C(O)CC(c2ccccc2)CC1=O (configuration not stated) | -1 | 32 | -10 | -1 | 62* | 70 | 98
O=C(Nc1nnc(-c2ccc(F)cc2)o1)c1ccc(S(=O)(=O)N2CCOCC2)cc1 | 1 | 5 | -9 | -14 | 98 | 105 | 112
CCOc1ccccc1C(=O)Nc1ccc(C(=O)c2ccccc2)cc1 | 1 | 8 | -15 | 19 | 99 | x | x
CNC(=O)c1ccc(Nc2nnc(-c3ccc(C)c(S(N)(=O)=O)c3)c3ccccc23)cc1 | 0 | 16 | -27 | 3 | 102 | 94 | 91
COc1cc(NC(=O)CN2CCN(c3ccccn3)CC2)cc(OC)c1OC | -2 | 3 | 2 | -1 | 100 | 100 | 93
COc1ccc([N+](=O)[O-])cc1N(CC(O)CN(C)C)S(=O)(=O)c1ccccc1 (configuration not stated) | 8 | -33 | -4 | -5 | 54* | 105 | 111
Cc1ccc2nc(/C(C#N)=C\c3cc(O)ccc3[N+](=O)[O-])[nH]c2c1 | -9 | 5 | 7 | -14 | 90 | x | x
O=C(CN1CCN(c2ccccn2)CC1)Nc1ccc(Cl)c(C(F)(F)F)c1 | -8 | 10 | -5 | 0 | 102 | 95 | 103
Cc1ccc(NC(=O)c2snc3ccc(Cl)cc23)cc1C | 6 | 21 | 5 | 6 | 115 | x | x
CC(=O)/C(=N/Nc1ccccc1C)N1CCOCC1 | 3 | -17 | -4 | 5 | 96 | x | x
CCOc1cc(NC(=S)NCC2CCCO2)c(OCC)cc1NC(=O)c1cccc(F)c1 (configuration not stated) | 0 | 8 | -10 | -3 | 86 | x | x
C[C@H](CO)N1C[C@H](C)[C@@H](CN(C)C(=O)Nc2ccccc2)Oc2ccc(NC(=O)Cc3ccccc3)cc2C1=O | 3 | x | 1 | 16 | 83 | x | x
Cc1ccc(S(=O)(=O)N2CCN=C2SCc2ccccc2)cc1 | 4 | 26 | -6 | 7 | 63* | 99 | 100
CSc1ccc(-c2c(C#N)c(N)nc3c2CCCC3)cc1 | 2 | 11 | 7 | 2 | 64* | 101 | 104
O=C(NC1CC1)C1CCN(c2ccc(S(=O)(=O)N3CCOCC3)cc2)CC1 | -1 | 4 | 1 | -15 | 65* | 103 | 114
CCOc1ccc(NC(=O)[C@@H](NC(=O)OCc2ccccc2)[C@@H](C)CC)cc1 | -6 | 14 | -5 | -3 | 115 | x | x
O=[N+]([O-])c1cc(S(=O)(=O)N2CCCCCC2)ccc1Cl | 2 | -1 | -4 | 6 | x | x | x
CCCNC(=O)[C@@H]1CCCN1C(=O)C1CCN(S(=O)(=O)c2ccc(C)cc2)CC1 | 0 | 28 | 3 | -9 | 64* | 116 | 109
COCCn1c(SCC(=O)Nc2ccc(NC(C)=O)cc2)nc2ccccc2c1=O | 0 | 26 | 10 | 2 | 51* | 97 | 103
SMILES | GRIN3A LBD mod | NALP1 yeast inh | dFosB activator | UBC13 polyUb | CR mimetic SO | CR mimetic CP | DHE counter
N#C/C(=C/c1cccs1)c1nc2ccccc2[nH]1 | 15* | 63 | -8 | -14 | 60* | 111 | 107
CCN(c1ccc(OC)cc1)S(=O)(=O)c1cc(-c2cc(C)no2)ccc1OC | -1 | 2 | -11 | 4 | 63* | 103 | 91
O=C(NCC(=O)N1CCCCC1)c1ccc2ccccc2c1 | 1 | 6 | 0 | 4 | 94 | x | x
COc1ccc(C)cc1S(=O)(=O)Nc1ccc(F)cc1 | 0 | 13 | 3 | 6 | 111 | 115 | 96
CC(=O)OC1(C(C)=O)CCC2C3CC4OC45CC(O)CCC5(C)C3CCC21C (configuration not stated) | -1 | x | 4 | x | x | 121 | 115
CCN(CC)CC(O)Cn1c2ccccc2c2ccccc21 (configuration not stated) | -5 | -2 | -2 | 2 | 87 | 112 | 90
C#CCSc1nnc(-c2ccc(O)cc2)o1 | 0 | -1 | -8 | 1 | 86 | 99 | 102
COc1ccc(-c2cc(N)n(S(=O)(=O)c3c(F)c(F)c(F)c(F)c3F)n2)cc1OC | -3 | -27 | -11 | -19 | 116 | x | x
O=C(NCc1ccc(Cl)cc1)C1CCCN(c2cnccn2)C1 (configuration not stated) | -3 | 14 | 1 | 1 | 65* | 112 | 112
CCOC(=O)c1c(C)nc2c(c1-c1cc(OC)ccc1OC)C(=O)CC(C)(C)C2 | 1 | 5 | -4 | -7 | 86 | x | x
Cc1cccc(C)c1NC(=O)COC(=O)c1cc(S(=O)(=O)Nc2ccc(Cl)cc2)ccc1O | 8 | x | 2 | 3 | 109 | x | x
Cc1cc(C(=O)CCC(=O)NCC(=O)Nc2c(C)cccc2C)c(C)s1 | 0 | x | -10 | -21 | 99 | x | x
Cc1cc(C)n(CCC(=O)N2CCN(S(=O)(=O)c3ccccc3)CC2)n1 | 1 | 11 | 4 | 4 | 85 | x | x
COc1ccc(OC)c(CCNC(=O)CC2(CC3=NS(=O)(=O)c4ccccc4N3)CCCC2)c1 | 2 | 35 | -7 | 7 | 111 | x | x
COC(=O)c1ccc(NC(=O)CSc2ccc(-c3ccccn3)nn2)cc1 | -1 | -1 | 5 | -15 | 102 | 82 | 98
COc1ccc(CN2CCN(Cc3c[nH]c4ccccc34)CC2CCO)c(F)c1 (configuration not stated) | 1 | 15 | -12 | 7 | 101 | x | x
